SSB-PriA inh – inhibitors of Klebsiella pneumoniae PriA binding to SSB C-terminal tail; AlphaScreen SSBct-PriA binding, biotinylated peptide; inhibition, % at 33 µM; actives 0.6% (n = 430,000); AID 1272365; in the data active = inhibition mostly above about 37%, no sharp cut-off; inactive = mostly below about 20%;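 note: plate controls were negative control peptide for no effect and reference peptide for full effect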
BoNT-F LC inh – BoNT F light chain protease inhibition. Multiplex microsphere protease cleavage assay, flow cytometry. inhibition, % at 10 µM. actives 0.22% (n = 360,000). AID 588497; in the data active = inhibition above about 35%, passing the limit was not always enough; inconclusive = no clear call, values can overlap the other calls; note: plate controls were buffer without enzyme for full effect and enzyme alone for no effect
Anthrax LF inh2 – anthrax lethal factor protease inhibition | P15917 | multiplex microsphere protease cleavage assay, LF | inhibition, % at 10 µM | actives 0.12% (n = 360,000) | AID 588501; note: plate controls were buffer without enzyme for full effect and enzyme alone for no effect
BoNT-A LC inh2 – blocks Botulinum neurotoxin A light chain protease; multiplex microsphere protease substrate cleavage, flow cytometry; inhibition, % at 10 µM; actives 0.17% (n = 360,000); note: plate controls were buffer without enzyme for full effect and enzyme alone for no effect
MazF activator – activators of E. coli MazEF toxin-antitoxin RNase | FAM/BHQ RNA-DNA oligo cleavage fluorescence, 5 h | activation, % at 20 µM | actives 0.32% (n = 350,000) | AID 504720; in the data active = activation above about 50%
Target sequence (P0AE70 whole entry, looked up): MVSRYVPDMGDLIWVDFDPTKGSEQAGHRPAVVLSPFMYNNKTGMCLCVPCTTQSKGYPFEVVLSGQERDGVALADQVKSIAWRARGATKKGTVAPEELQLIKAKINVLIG
Autofluor counter – counter-screen for toxin protease inhibitors: compound fluorescence; compound autofluorescence counterscreen, microsphere flow cytometry; hits give high values; fluorescence intensity (concentration not given with the values); actives 3.1% (n = 360,000); in the data active = fluorescence intensity above about 16000; inconclusive = no clear call, values can overlap the other calls
Numbers without * were called inactive; i = inactive; ? = inconclusive; . = not tested or not shown. A selection: hits, their analogues and other compounds. The true share with any hit is near 3.3%. Cut-off read from the data, not from the text of the source, unless noted: active = inhibition above about 30%; inconclusive = no clear call, values can overlap the other calls; inactive = below that.

SMILES	SSB-PriA inh	BoNT-F LC inh	Anthrax LF inh2	BoNT-A LC inh2	MazF activator	Autofluor counter
Cc1cnc(NC(=O)C(C)N2C(=O)C3CC=CCC3C2=O)s1 (configuration not stated)	-10	-4	-2	-3	6	17257*
Cc1cccc(CSc2nnc(-c3ccco3)o2)c1	-36	-6	-6	-1	2	4546
COc1ccc(CCNC(=O)c2ccc(=O)[nH]n2)cc1OC	4	3	5	0	1	5644
CCC1C(c2ccccc2)N(C)C(c2ccccc2)CC1(O)c1ccccc1 (configuration not stated)	7	2	-2	-1	-2	3058
CCN(CC)S(=O)(=O)c1ccc(Cl)c(C(=O)OC)c1	-21	-4	1	?	1	17005*
O=C(Nc1sc2c(c1C(=O)NCc1ccco1)CCCC2)c1ccc2c(c1)OCO2	-13	6	-5	5	6	21722*
COc1cc(/C=C2/SC(=S)N(Cc3ccccc3)C2=O)ccc1O	5	22	15	30*	-10	3622
COc1ccc2nc(NC(=O)Cc3cccs3)sc2c1	10	-5	-1	0	3	3287
C=CCn1c(SCc2c(C)noc2C)nc2sc3c(c2c1=O)CCCCC3	5	-6	-1	-2	-7	24051*
CCn1c(SCC(=O)N2CCN(c3ccc(F)cc3)CC2)nc2ccccc2c1=O	-8	-5	-14	-1	-2	2600
Cc1ccccc1C(=O)NCCNc1ccc([N+](=O)[O-])cc1	-4	-3	-6	0	6	4236
N#Cc1cc2c(nc1SCC(=O)NCc1ccc3c(c1)OCO3)CCCCC2	-9	0	-1	2	1	18758*
Cc1ccc(C(=O)N/N=C/c2ccc([N+](=O)[O-])o2)cn1	i	.	.	.	.	.
COCCCNC(=S)NNC(=O)c1ccccn1	82*	0	2	-2	4	4291
O=C(Cn1nc(-c2ccccc2)ccc1=O)NCC1COCCO1 (configuration not stated)	-21	7	-5	4	8	19171*
O=C(Nc1nc(-c2ccccn2)cs1)c1ccc(Cl)s1	32	-15	-11	-1	7	5438
COc1ccc(Cl)cc1C(=O)NCc1ccc2c(c1)cc(C)n2C	-1	.	.	.	.	.
Cc1ccc(/C=c2\sc3nc(-c4cccs4)nn3c2=O)o1	.	3	-4	1	-4	20038*
CCCC(=O)N(c1ccc2oc(C)cc2c1)S(=O)(=O)c1cc(C)c(C)cc1C	-5	.	.	.	.	.
CC1=CC(C)(C)N=C(NC#N)N1	-11	2	-1	1	4	19967*
COc1ccc(/C=C/c2cc(=O)c3cc(Cl)ccc3o2)cc1	-12	-14	-2	0	54*	2736
CC(C)C(NC(=O)COc1ccc2ccccc2c1)C(=O)NN=C/C=C/c1ccccc1 (configuration not stated)	-15	.	.	.	.	.
COc1cccc(NC(=O)NCCn2nc(-c3cccs3)ccc2=O)c1	-1	.	.	.	.	.
COc1cccc(C(=O)Nc2nnc(Cc3ccc(S(=O)(=O)C(C)C)cc3)o2)c1	-3	.	.	.	.	.
Cc1ccc(S(=O)(=O)N(CC(=O)N/N=C\c2cccs2)c2cccc3cccnc23)cc1	.	0	0	0	51*	2610
SMILES	SSB-PriA inh	BoNT-F LC inh	Anthrax LF inh2	BoNT-A LC inh2	MazF activator	Autofluor counter
O=C(CN1CC(c2nc(-c3ccsc3)no2)C1)NC1CCCCC1	1	.	.	.	.	.
O=C(NNC(=O)c1cccc(Br)c1)Nc1ccc(Cl)c(Cl)c1	-5	.	.	.	.	.
CCN1CCN(S(=O)(=O)CCNC(=O)Cc2ccc(OC)cc2)CC1	1	.	.	.	.	.
O=C(CSc1nncn1-c1ccccn1)Nc1ccccc1Cl	4	12	0	-2	7	3721
O=C(NC(C(=O)N1CCN(C(=O)c2ccco2)CC1)S(=O)(=O)c1ccc(F)cc1)c1cccs1 (configuration not stated)	10	.	.	.	.	.
COc1ccc(N2CCN(c3ncnc4c3cnn4CCNC(=O)c3sc(C)nc3C)CC2)cc1	6	.	.	.	.	.
CCCCNc1cc(C)oc(=O)c1C(C)=O	-3	6	-2	6	1	21662*
NC(=O)N[C@@H](C(N)=O)c1ccncc1	-8	.	.	.	.	.
NC(=O)Cn1ccc2ccccc21	-11	.	.	.	.	.
Cn1nnnc1SCC(=O)NCc1cccc(C(=O)O)c1	-10	1	0	?	5	20029*
COc1ccc(C)cc1S(=O)(=O)N1CCC2(CC1)OCCN2S(=O)(=O)c1cccs1	12	10	1	1	0	4086
O=C1C(c2ccc(F)cc2)N(Cc2ccc3c(c2)OCO3)C(=O)CN1C1CCCC1 (configuration not stated)	-15	-14	-1	-10	2	25677*
N#Cc1c(-c2ccco2)nc(N2CCCCC2)[nH]c1=O	-7	.	.	.	.	.
O=C(CCCSc1ccc(F)cc1)Nc1nc(-c2ccc(F)cc2)cs1	-4	.	.	.	.	.
Cc1cc(C(=O)Nc2nnc(C3CCCCC3)s2)cs1	-19	-4	-4	?	2	23418*
C(=C\c1ccccc1)/CSc1nnc(-c2ccccn2)n1Cc1ccco1	68*	12	-2	0	2	2904
O=C(Cc1cccc2ccccc12)N(CC(F)(F)F)C1CCOCC1	-4	.	.	.	.	.
Cc1nc(NC(=O)CN(C)c2nc3c(Cl)cccc3s2)sc1C	-17	.	.	.	.	.
Cc1ccccc1-n1c(CC2CCN(C(=O)c3ccc(Cl)s3)CC2)n[nH]c1=O	-5	.	.	.	.	.
COCCCn1c(SCC(=O)NCc2ccco2)nc2sc3c(c2c1=O)CCC3	8	4	-2	2	-1	19443*
Cc1cc2n(n1)SC(Nc1cccc3ccccc13)N2 (configuration not stated)	12	9	-1	7	4	17932*
O=C(CSc1nnnn1C1CCCCC1)NCc1ccc2c(c1)OCO2	0	1	-4	1	-8	7097
Cc1cnc(C(=O)OCC(=O)NC23CC4CC(CC(C4)C2)C3)cn1	-7	0	1	1	1	20090*
O=C1CC(c2nc(-c3ccccc3)no2)CN1Cc1cccs1 (configuration not stated)	4	.	.	.	.	.
COCCNC(=O)C(=O)NCCc1ccc(N(C)C)cc1	3	.	.	.	.	.
SMILES	SSB-PriA inh	BoNT-F LC inh	Anthrax LF inh2	BoNT-A LC inh2	MazF activator	Autofluor counter
COCCNC(=O)CN(Cc1ccc(Cl)cc1)S(C)(=O)=O	-20	0	0	1	-6	20349*
NC(=O)c1cc(N2C(=O)C3CC=CCC3C2=O)ccc1N1CCCCC1 (configuration not stated)	-14	-1	3	1	-7	23233*
COc1cc(C(O)P(=O)(OC2CCCCC2)c2ccc(N(C)C)cc2)cc(OC)c1OC (configuration not stated)	-8	-4	-3	-2	6	16951*
Cn1c(=O)c(C(=O)NCc2ccccc2Cl)c(O)c2ccccc21	-7	5	2	-2	54*	3000
Cc1cc(NCCCN2CCOCC2)n2ncc(-c3ccc(Cl)cc3)c2n1	-15	-4	-1	?	4	23672*
O=C(CC1OC(=O)c2ccccc21)c1cccs1 (configuration not stated)	-9	.	.	.	.	.
CCC(C)n1nnc2c(=O)oc3ccccc3c21 (configuration not stated)	-2	-1	0	0	0	23717*
Cc1cccc(N=C2NC(=O)/C(=C\c3cccs3)S2)c1	6	-3	0	0	-16	2203
